NS1 inh = qHTS Assay for Inhibitors of Influenza NS1 Protein Function; Potency, µM (highest dose often 46.1 µM), inactives show top-dose activity, positive = more growth; 270,000 tested, 0.4% active; calls by dose curve; further: potency means the concentration at half of the fitted maximal effect; actives are rising curves; nearly all actives have a fitted effect of over 50% in size
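In this qHTS, NS1 from influenza A is expressed in budding yeast, where it slows growth. Cells are switched from glucose to 2% galactose medium (pH 6.0, -URA), treated with compound, and growth recovery is read at OD600.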
CHX counter = Cycloheximide Counterscreen for Small Molecule Inhibitors of Shiga Toxin. cell reporter, cycloheximide protein synthesis inhibition counterscreen. max response, %. 300,000 tested, 12% active; in the data active means max response mostly above about 13%, no sharp cut-off; inactive means mostly below about 14%; further: read at 38.3 µM for the half of the compounds with a filed dose; 0% is about no effect
Pf growth 48h = Primary qHTS for delayed death inhibitors of the malarial parasite plastid, 48 hour incubation; P. falciparum luciferase growth in erythrocytes, 48 h; Potency, µM (top dose mostly 28.7 µM), inactives show top-dose activity change, negative = inhibition, actives largely listed as inhibitors; 310,000 tested, 5.9% active; AID 504832, 2011; further: potency means the concentration at half of the fitted maximal effect; on the % scale 0 is the no-effect control and ±100 the full control effect
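A one-generation exposure of luciferase-tagged malaria parasites in RPMI 1640/Albumax erythrocyte culture, 37 C and 5% CO2. Inhibition is inferred from decreased luminescence after adding detection reagent.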
Shiga toxin inh = A qHTS for Small Molecule Inhibitors of Shiga Toxin; Vero cells, Shiga toxin protein synthesis inhibition reporter; inhibition, % at 38.7 µM; 290,000 tested, 9.2% active; in the data active means inhibition mostly above about 28%, no sharp cut-off; inactive means mostly below about 43%; further: 0% is about no effect
Giardia FBPA inh = qHTS Assay for Inhibitors of Fructose-1,6-bisphosphate Aldolase from Giardia Lamblia | purified Giardia FBPA | Potency, µM (top dose mostly 59.6 µM), for inactives: at the top dose activity, negative = inhibition, hits mostly inhibitors | 290,000 tested, 0.71% active | AID 2451, 2010; further: potency means the concentration at half of the fitted maximal effect; on the % scale 0 is the no-effect control and ±100 the full control effect; nearly all actives have a fitted effect of over 55% in size
Target sequence (A8B2U2 whole entry, looked up): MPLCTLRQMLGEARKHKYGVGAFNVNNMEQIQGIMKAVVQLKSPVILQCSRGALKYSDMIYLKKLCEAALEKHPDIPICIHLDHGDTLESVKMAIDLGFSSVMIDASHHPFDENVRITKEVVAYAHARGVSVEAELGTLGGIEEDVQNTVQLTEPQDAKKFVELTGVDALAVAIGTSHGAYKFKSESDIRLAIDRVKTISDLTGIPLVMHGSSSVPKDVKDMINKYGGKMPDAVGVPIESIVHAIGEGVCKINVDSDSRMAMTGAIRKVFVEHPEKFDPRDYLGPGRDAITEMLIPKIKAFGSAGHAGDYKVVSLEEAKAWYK
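Giardia FBPA (40 nM reagent) was preincubated 10 min at RT with compound (up to 57.5 uM final), then substrate plus GAPDH/TPI/NAD/arsenate coupling system with diaphorase/resazurin was added; resorufin fluorescence (525/598 nm) was read after 20 min.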
Pf growth 96h = Primary qHTS for delayed death inhibitors of the malarial parasite plastid, 96 hour incubation | Potency, µM (titrated, usually from 28.7 µM), without a hit: top-dose activity change, negative = inhibition, actives largely listed as inhibitors | P. falciparum luciferase reporter growth, 96 h | 320,000 tested, 6.9% active; further: potency means the concentration at half of the fitted maximal effect; on the % scale 0 is the no-effect control and ±100 the full control effect
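Erythrocytes infected with luciferase-expressing P. falciparum were dispensed at 2% hematocrit and 0.05% parasitemia (final), then incubated with compounds 96 hours at 37 C in 5% CO2. Luminescence after detection reagent addition reported growth.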
Active calls of the source: *; ? = inconclusive; . = not tested or not shown; [ ] = another dose, or the depositor's remark. A selection: hits, their analogues and other compounds. The true share with any hit is near 21%. Unless noted, the call rests on the fitted dose curve; in most records, active means well fitted curve in the direction sought with a large enough effect; inconclusive means small, poorly fitted or top-dose-only effect, or another doubt; inactive means no such curve, though single readings can be large; an effect the other way counts as inactive or inconclusive.

SMILES	NS1 inh	CHX counter	Pf growth 48h	Shiga toxin inh	Giardia FBPA inh	Pf growth 96h
O=S(=O)(Nc1ccc2c(c1)OCCO2)c1cccs1	-8.2%	53.7*	?	82.9*	-15.4%	?
Cc1ccsc1C(=O)C1CCCN(Cc2cccn2-c2ccc(Cl)cn2)C1 (stereo unspecified)	-44.1%	-2.2	3.7µM*	-10.4	5.7%	?
Cc1cccc(C)c1NC(=O)C1C2C=CC(C2)C1C(=O)O (stereo unspecified)	9.0%	-1.3	17.1%	-6.3	-7.6%	-9.9%
Cn1c(SCC(=O)N2CCN(c3ccccc3)CC2)nnc1-c1c[nH]c2ccccc12	12.7%	-4.6	.	-11.4	2.9%	7.38µM*
CC(C)(C)OC(=O)N[C@@H](COCc1ccccc1)C(=O)N[C@@H](CO)[C@H](O)[C@@H]1C[C@@H]1C(=O)NC1CCCCC1	-12.8%	-2.0	?	-2.6	4.5%	?
COc1cc(O)c(C(=O)/C=C/c2ccccc2)c(OC)c1	-82.0%	34.1*	?	69.7*	8.1%	?
COc1cc2c(cc1OC)CN(c1nc(-c3cccnc3)nc3ccccc13)CC2	4.4%	-2.2	?	14.3	-11.0%	11.7µM*
Cc1cccc(-n2c(SCC(=O)N3CCN(c4ccccn4)CC3)nnc2N2CCOCC2)c1	.	.	-16.8%	.	.	?
COc1ccc(C(=O)Nc2ccc(C3(C#N)CCCC3)cc2)cc1	-0.7%	10.3	-5.7%	-9.7	-11.1%	?
COc1cccc(NC(=O)CCc2nc(-c3ccccc3F)no2)c1	-19.3%	16.8*	9.1%	13.1	-8.5%	.
Oc1ccc(/C=N/NC(=S)NCC2CCCO2)cc1 (stereo unspecified)	25.3%	1.0	.	-6.2	-9.9%	21.5%
CCN(CC)CCN1C(=O)C(=O)/C(=C(/O)c2ccc(OC)cc2)C1c1cccs1 (stereo unspecified)	?	57.9*	?	66.5*	.	0.0%
CCN1CCc2nc(NC(=O)c3ccc4c(c3)OCCO4)sc2C1	4.2%	32.9*	140.4%	97.9*	-1.2%	96.1%
CNC(=O)c1cc(NC(=O)CCn2nc(-c3ccccc3)c3ccccc3c2=O)ccc1OC	-1.3%	-1.2	2.08µM*	9.5	1.0%	0.828µM*
CC(=O)c1ccc(N2CCN(C(=O)c3cc(-c4ccncc4)nc4ccc(Br)cc34)CC2)cc1	5.3%	-0.3	13.1µM*	-8.8	12.4%	-15.1%
CC(C)[C@H]1C(=O)N2CCC[C@H]2[C@]2(O)O[C@](NC(=O)[C@@H]3C=C4c5cccc6[nH]cc(c56)C[C@H]4N(C)C3)(C(C)C)C(=O)N12	?	-2.1	5.86µM*	-9.8	?	7.38µM*
O=C(Cc1ccccc1)N/N=C/c1ccccc1OCc1ccc(Cl)cc1	16.3%	8.6	-16.1%	-5.3	-3.9%	8.5%
C/C(=N\NC(=O)c1cc(-c2ccc(C)s2)[nH]n1)c1ccncc1	0.9%	4.4	?	10.7	12.5%	16.1%
CCCCN(C)CCNC(=S)Nc1ccc2nc(N3CCN(CC)CC3)cc(C)c2c1	-1.4%	-2.4	2.33µM*	8.4	2.3%	?
CCc1ccc(-c2nc(CS(=O)CC(=O)NC3CC3)c(C)o2)cc1 (stereo unspecified)	25.4%	10.3	25.4%	12.1	-3.1%	23.9%
COc1ccc(CCN(C(=O)c2snc(C(N)=O)c2N)C(C)C(=O)NC2CCCCC2)cc1OC (stereo unspecified)	0.6%	-4.3	?	-4.8	.	13.4%
Cc1ccc(NC(=O)Nc2ccno2)cc1	-2.2%	15.8	-22.8%	30.7	-12.1%	-2.7%
O=C(Nc1cccc(F)c1)c1ccccc1	-116.1%	37.5*	46.6%	79.3*	-2.5%	169.4%
C=CCN(c1ccccc1Cl)S(=O)(=O)c1cc(C(=O)N2CCCC2)ccc1Cl	7.5%	-1.9	?	-4.1	-3.6%	0.0%
COc1cc(OC)c(NS(=O)(=O)c2c(C(=O)N3CCCCC3)c(C)n(C)c2C)cc1Cl	-4.6%	-1.9	-18.2%	11.4	.	-7.9%
SMILES	NS1 inh	CHX counter	Pf growth 48h	Shiga toxin inh	Giardia FBPA inh	Pf growth 96h
COc1cccc(CNC(=O)CN2C(=O)CCSc3ccc(S(=O)(=O)N4CCCC4)cc32)c1	9.2%	-0.6	?	-15.2	15.6%	14.8%
CN(Cc1cccs1)C(=O)C1CC(=O)N(Cc2ccccc2)C1 (stereo unspecified)	.	.	36.0%	.	.	34.4%
COc1ccccc1CNC(=O)CN(C)S(=O)(=O)c1cccc2cccnc12	-1.8%	8.0	-3.2%	3.7	5.3%	14.1%
O=C(O)C1CCC[C@@H]2[C@@H]3CC(CN12)[C@@H]1CCCCN1C3 (stereo partly specified)	.	.	.	.	-9.4%	.
COc1ccc(C)cc1S(=O)(=O)N1CCCCCC1	-79.0%	0.6	2.08µM*	-8.3	-0.7%	-10.7%
COc1cc2ccccc2cc1C(=O)N1CC(C)CC(C)C1 (stereo unspecified)	-15.3%	-3.0	0.329µM*	-8.6	.	0.294µM*
CCc1noc(C)c1C(=O)N1CCCC(C(=O)c2cc(F)ccc2OC)C1 (stereo unspecified)	-0.6%	-2.8	7.9%	-11.1	5.8%	11.7µM*
CCCCc1ccc(NC(=S)N2CCN(c3ncccn3)CC2)cc1	1.1%	-0.4	-16.6%	-15.2	1.2%	6.2%[5.75 µM]
COc1ccc(-[n+]2c(-c3ccccc3)cc(-c3ccccc3)cc2-c2ccccc2)cc1	.	.	0.828µM*	.	.	0.294µM*
Cc1cc(NC(=O)COc2ccccc2C)ccc1NC(=O)c1ccco1	-21.8%	-4.7	?	-5.6	-0.8%	-1.0%
COc1ccc(NCc2cc(=O)[nH]c3ccccc23)cc1	-2.5%	5.0	3.0%	-14.3	6.5%	5.0%
Cn1nc(C(F)(F)F)c(-c2cccc(C(F)(F)F)c2)c1NC(=O)Nc1ccc(F)cc1	0.3%	2.0	0.928µM*	-1.7	4.0%	1.31µM*
O=C(Nc1nnc(C2=COCCO2)o1)c1cccc(F)c1	-36.3%	11.4*	?	28.3	.	14.7µM*
COc1ccccc1C(CNC(=O)c1ccc(OCc2c(C)noc2C)cc1)N1CCCC1 (stereo unspecified)	.	.	10.4µM*	.	.	10.4µM*
O=C1CC(c2ccccc2)CC(O)=C1C=Nc1ccc(O)cc1 (stereo unspecified)	1.3%	17.6*	19.0%	61.7	-2.0%	13.1µM*
O=C(Cn1ncc2c([nH]c3ccccc32)c1=O)Nc1ccc(CN2CCCCC2)cc1	-14.7%	9.9	?	-3.2	1.0%	21.8%
CC(C)C[C@H]1C(=O)N2CCC[C@H]2[C@]2(O)O[C@](NC(=O)[C@@H]3C=C4c5cccc6[nH]c(Br)c(c56)CC4N(C)C3)(C(C)C)C(=O)N12 (stereo partly specified)	-4.4%	-1.2	2.33µM*	-8.2	?	4.15µM*
O=C(O)CCC(=O)Nc1ccc(C(=O)OC2CCCCC2)cc1	5.4%	-2.1	.	-8.7	7.3%	10.1%
O=C(Nc1cccc(F)c1)N1CCC2(CC1)CCN(C(=O)c1csnn1)CC2	.	.	.	.	1.4%	.
O=C(C1=C(c2ccccc2)C(=O)c2ccccc2C1=O)c1ccccc1	-12.8%	19.9	1.47µM*	33.9	?	27.7%
COCCNC(=O)C(=O)NCCN1CCNCC1	7.8%	-1.3	19.8%	-3.0	0.6%	1.0%
CCc1ccc(NC(=O)CC2C(=O)N(c3ccc(Cl)cc3)C(=O)N2C2CCCC2)cc1 (stereo unspecified)	.	19.0	.	5.9	.	.
